Measurements from publication PMC8384837, “Expanding the binding specificity for RNA recognition by a PUF domain”.
Positions count from the first letter of the chain named.

What was measured:
Experiment in all cases: yeast three-hybrid, YBZ-1, SC-Leu-His + 0.5 mM 3-AT, 4 days
Settings in all cases: tags: N-Gal4 AD-HA kept; label: inside an RPR1-promoter hybrid RNA with tandem MS2 sites; ssRNA
PUM1 PUF domain R3-LFC = PUM1 PUF domain R3-LFC (Homo sapiens, UniProt Q14671 828-1176, C935L;R936F;Q939C)
How it was run: (§1)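 The interaction score is the log change in how often each variant appears, from input to selection. Frequencies came from PCR-amplified, Illumina-sequenced repeat regions of Pumilio-1 PUF domain libraries grown in strain YBZ-1 (LexA–MS2 coat fusion, HIS3 reporter) alongside matching RNA elements. Input plates were SC-Leu and selection plates were SC-Leu-His + 0.5 mM 3-AT, each for four days, and the log2 calculation used a pseudocount of 1 where a variant was absent.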

PUM1 PUF domain R4-GPA = PUM1 PUF domain R4-GPA (Homo sapiens, UniProt Q14671 828-1176, N971G;H972P;Q975A)
How it was run: as §1

PUM1 PUF domain R4-PYG = PUM1 PUF domain R4-PYG (Homo sapiens, UniProt Q14671 828-1176, N971P;H972Y;Q975G)
How it was run: as §1

PUM1 PUF domain R4-CMG = PUM1 PUF domain R4-CMG (Homo sapiens, UniProt Q14671 828-1176, N971C;H972M;Q975G)
How it was run: as §1

PUM1 PUF domain R4-GNL = PUM1 PUF domain R4-GNL (Homo sapiens, UniProt Q14671 828-1176, N971G;H972N;Q975L)
How it was run: as §1

PUM1 PUF domain R4-PWK = PUM1 PUF domain R4-PWK (Homo sapiens, UniProt Q14671 828-1176, N971P;H972W;Q975K)
How it was run: as §1

PUM1 PUF domain R6-GHR = molecular target: T1, PUM1 PUF domain R6-GHR (Homo sapiens, UniProt Q14671 828-1176, N1043G;Y1044H;Q1047R)
T1 sequence: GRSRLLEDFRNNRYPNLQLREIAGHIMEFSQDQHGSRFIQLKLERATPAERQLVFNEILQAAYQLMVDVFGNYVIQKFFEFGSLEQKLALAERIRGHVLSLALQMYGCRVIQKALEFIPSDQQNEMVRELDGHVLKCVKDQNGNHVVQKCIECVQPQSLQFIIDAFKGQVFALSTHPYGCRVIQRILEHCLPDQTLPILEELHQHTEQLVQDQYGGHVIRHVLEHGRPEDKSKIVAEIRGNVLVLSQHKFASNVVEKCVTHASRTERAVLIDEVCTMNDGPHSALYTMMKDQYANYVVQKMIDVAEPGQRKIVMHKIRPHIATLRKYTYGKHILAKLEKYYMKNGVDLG
How it was run: as §1

PUM1 PUF domain R7-RGS = PUM1 PUF domain R7-RGS (Homo sapiens, UniProt Q14671 828-1176, S1079R;N1080G;E1083S)
How it was run: as §1

PUM1 PUF domain R3-TFP = PUM1 PUF domain R3-TFP (Homo sapiens, UniProt Q14671 828-1176, C935T;R936F;Q939P)
How it was run: as §1

PUM1 PUF domain R8-RRK = PUM1 PUF domain R8-RRK (Homo sapiens, UniProt Q14671 828-1176, N1122R;Y1123R;Q1126K)
How it was run: as §1

PUM1 PUF domain R4-SMC = PUM1 PUF domain R4-SMC (Homo sapiens, UniProt Q14671 828-1176, N971S;H972M;Q975C)
How it was run: as §1

PUM1 PUF domain R5-RFP = PUM1 PUF domain R5-RFP (Homo sapiens, UniProt Q14671 828-1176, C1007R;R1008F;Q1011P)
How it was run: as §1

PUM1 PUF domain R8-PYG = PUM1 PUF domain R8-PYG (Homo sapiens, UniProt Q14671 828-1176, N1122P;Q1126G)
How it was run: as §1

PUM1 PUF domain R5-TNG = PUM1 PUF domain R5-TNG (Homo sapiens, UniProt Q14671 828-1176, C1007T;R1008N;Q1011G)
How it was run: as §1

PUM1 PUF domain R6-CYQ = molecular target: T2, PUM1 PUF domain R6-CYQ (Homo sapiens, UniProt Q14671 828-1176, N1043C)
T2 sequence: T1 sequence with G216C, H217Y, R220Q
How it was run: as §1

PUM1 PUF domain R2-LFG = PUM1 PUF domain R2-LFG (Homo sapiens, UniProt Q14671 828-1176, N899L;Y900F;Q903G)
How it was run: as §1

PUM1 PUF domain R5-RKN = PUM1 PUF domain R5-RKN (Homo sapiens, UniProt Q14671 828-1176, C1007R;R1008K;Q1011N)
How it was run: as §1

PUM1 PUF domain R5-KKE = PUM1 PUF domain R5-KKE (Homo sapiens, UniProt Q14671 828-1176, C1007K;R1008K;Q1011E)
How it was run: as §1

PUM1 PUF domain R2-AFS = PUM1 PUF domain R2-AFS (Homo sapiens, UniProt Q14671 828-1176, N899A;Y900F;Q903S)
How it was run: as §1

PUM1 PUF domain R3-RQV = PUM1 PUF domain R3-RQV (Homo sapiens, UniProt Q14671 828-1176, C935R;R936Q;Q939V)
How it was run: as §1

Sequence: GGCUAGAACUAGUGGAUCCCCCGGCGCCCGGCGGCUCGAGCCCGGGUAAGUGUAAGUAGUCUGCAUGCCGCCGGGCGCCAUGCCUGCAGGUCGACUCUAGAAAACAUG
- binding signal (PUM1 PUF domain R3-LFC): 5.61 log2 enrichment (interaction score)

Sequence: GGCUAGAACUAGUGGAUCCCCCGGCGCCCGGCGGCUCGAGCCCGGGUAAGUGUACAUAGUCUGCAUGCCGCCGGGCGCCAUGCCUGCAGGUCGACUCUAGAAAACAUG
- binding signal (PUM1 PUF domain R4-GPA): 2.05 log2 enrichment (interaction score)
- binding signal (PUM1 PUF domain R4-PYG): 6.89 log2 enrichment (interaction score)
- binding signal (PUM1 PUF domain R4-CMG): 2.47 log2 enrichment (interaction score)
- binding signal (PUM1 PUF domain R4-GNL): 1.04 log2 enrichment (interaction score)
- binding signal (PUM1 PUF domain R4-PWK): 6.55 log2 enrichment (interaction score)

Sequence: GGCUAGAACUAGUGGAUCCCCCGGCGCCCGGCGGCUCGAGCCCGGGUAAGUGCAAAUAGUCUGCAUGCCGCCGGGCGCCAUGCCUGCAGGUCGACUCUAGAAAACAUG
- binding signal (PUM1 PUF domain R6-GHR): 2.2 log2 enrichment (interaction score)

Sequence: GGCUAGAACUAGUGGAUCCCCCGGCGCCCGGCGGCUCGAGCCCGGGUAAGUUUAAAUAGUCUGCAUGCCGCCGGGCGCCAUGCCUGCAGGUCGACUCUAGAAAACAUG
- binding signal (PUM1 PUF domain R7-RGS): 3.37 log2 enrichment (interaction score)

Sequence: GGCUAGAACUAGUGGAUCCCCCGGCGCCCGGCGGCUCGAGCCCGGGUAAGUGUAAAUAGUCUGCAUGCCGCCGGGCGCCAUGCCUGCAGGUCGACUCUAGAAAACAUG
- binding signal (PUM1 PUF domain R3-TFP): 4.82 log2 enrichment (interaction score)
- binding signal (PUM1 PUF domain R6-GHR): 3.81 log2 enrichment (interaction score)
- binding signal (PUM1 PUF domain R8-RRK): 4.75 log2 enrichment (interaction score)
- binding signal (PUM1 PUF domain R4-GPA): 3.16 log2 enrichment (interaction score)
- binding signal (PUM1 PUF domain R4-PYG): 5.58 log2 enrichment (interaction score)
- binding signal (PUM1 PUF domain R4-CMG): 3.4 log2 enrichment (interaction score)
- binding signal (PUM1 PUF domain R4-SMC): 3.15 log2 enrichment (interaction score)
- binding signal (PUM1 PUF domain R5-RFP): 2.31 log2 enrichment (interaction score)
- binding signal (PUM1 PUF domain R8-PYG): 1.81 log2 enrichment (interaction score)
- binding signal (PUM1 PUF domain R3-LFC): 1.84 log2 enrichment (interaction score)

Sequence: GGCUAGAACUAGUGGAUCCCCCGGCGCCCGGCGGCUCGAGCCCGGGUAAGUGUUAAUAGUCUGCAUGCCGCCGGGCGCCAUGCCUGCAGGUCGACUCUAGAAAACAUG
- binding signal (PUM1 PUF domain R5-TNG): 3.75 log2 enrichment (interaction score)

Sequence: GGCUAGAACUAGUGGAUCCCCCGGCGCCCGGCGGCUCGAGCCCGGGUAAGUGAAAAUAGUCUGCAUGCCGCCGGGCGCCAUGCCUGCAGGUCGACUCUAGAAAACAUG
- binding signal (PUM1 PUF domain R6-CYQ): 6 log2 enrichment (interaction score)

Sequence: GGCUAGAACUAGUGGAUCCCCCGGCGCCCGGCGGCUCGAGCCCGGGUAAGUGUAAAGAGUCUGCAUGCCGCCGGGCGCCAUGCCUGCAGGUCGACUCUAGAAAACAUG
- binding signal (PUM1 PUF domain R2-LFG): 0.94 log2 enrichment (interaction score)

Sequence: GGCUAGAACUAGUGGAUCCCCCGGCGCCCGGCGGCUCGAGCCCGGGUAAGUGUCAAUAGUCUGCAUGCCGCCGGGCGCCAUGCCUGCAGGUCGACUCUAGAAAACAUG
- binding signal (PUM1 PUF domain R5-RKN): 2.84 log2 enrichment (interaction score)
- binding signal (PUM1 PUF domain R5-KKE): 5.07 log2 enrichment (interaction score)
- binding signal (PUM1 PUF domain R5-RFP): 4.87 log2 enrichment (interaction score)

Sequence: GGCUAGAACUAGUGGAUCCCCCGGCGCCCGGCGGCUCGAGCCCGGGUAAGUGUAAAAAGUCUGCAUGCCGCCGGGCGCCAUGCCUGCAGGUCGACUCUAGAAAACAUG
- binding signal (PUM1 PUF domain R2-AFS): 3.67 log2 enrichment (interaction score)
- binding signal (PUM1 PUF domain R2-LFG): 3.76 log2 enrichment (interaction score)

Sequence: GGCUAGAACUAGUGGAUCCCCCGGCGCCCGGCGGCUCGAGCCCGGGUAAGUGUAAUUAGUCUGCAUGCCGCCGGGCGCCAUGCCUGCAGGUCGACUCUAGAAAACAUG
- binding signal (PUM1 PUF domain R3-TFP): 3.79 log2 enrichment (interaction score)
- binding signal (PUM1 PUF domain R3-RQV): 4.16 log2 enrichment (interaction score)

Sequence: GGCUAGAACUAGUGGAUCCCCCGGCGCCCGGCGGCUCGAGCCCGGGUAAGUCUAAAUAGUCUGCAUGCCGCCGGGCGCCAUGCCUGCAGGUCGACUCUAGAAAACAUG
- binding signal (PUM1 PUF domain R7-RGS): 1.66 log2 enrichment (interaction score)

Sequence: GGCUAGAACUAGUGGAUCCCCCGGCGCCCGGCGGCUCGAGCCCGGGUAAGUGUAUAUAGUCUGCAUGCCGCCGGGCGCCAUGCCUGCAGGUCGACUCUAGAAAACAUG
- binding signal (PUM1 PUF domain R4-GPA): 1.91 log2 enrichment (interaction score)
- binding signal (PUM1 PUF domain R4-PYG): 7.83 log2 enrichment (interaction score)
- binding signal (PUM1 PUF domain R4-SMC): 2.83 log2 enrichment (interaction score)
- binding signal (PUM1 PUF domain R4-GNL): 3.47 log2 enrichment (interaction score)
- binding signal (PUM1 PUF domain R4-PWK): 6.97 log2 enrichment (interaction score)

Sequence: GGCUAGAACUAGUGGAUCCCCCGGCGCCCGGCGGCUCGAGCCCGGGUAAGCGUAAAUAGUCUGCAUGCCGCCGGGCGCCAUGCCUGCAGGUCGACUCUAGAAAACAUG
- binding signal (PUM1 PUF domain R8-RRK): 5.29 log2 enrichment (interaction score)
- binding signal (PUM1 PUF domain R8-PYG): 2.76 log2 enrichment (interaction score)
